Screens from PubChem.
Pf growth 96h: Primary qHTS for delayed death inhibitors of the malarial parasite plastid, 96 hour incubation; AID 504834, 2011; P. falciparum luciferase reporter growth, 96 h; Potency, µM (titrated, usually from 28.7 µM), without a hit: at the top dose activity change, negative = inhibition, usual class: inhibitors; 320,000 compounds, 6.9% hits; further: potency means the concentration at half of the fitted maximal effect; on the % scale 0 is the no-effect control and ±100 the full control effect
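Erythrocytes infected with luciferase-expressing P. falciparum were dispensed at 2% hematocrit and 0.05% parasitemia (final), then incubated with compounds 96 hours at 37 C in 5% CO2. Luminescence after detection reagent addition reported growth.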
CHX counter: Cycloheximide Counterscreen for Small Molecule Inhibitors of Shiga Toxin. max response, %. AID 2314, 2010. cell reporter, cycloheximide protein synthesis inhibition counterscreen. 300,000 compounds, 12% hits; in the data active means max response mostly above about 13%, no sharp cut-off; inactive means mostly below about 14%; further: read at 38.3 µM for the half of the compounds with a filed dose; 0% is about no effect
Shiga toxin inh: A qHTS for Small Molecule Inhibitors of Shiga Toxin. Vero cells, Shiga toxin protein synthesis inhibition reporter. AID 2315, 2010. inhibition, % at 38.7 µM. 290,000 compounds, 9.2% hits; in the data active means inhibition mostly above about 28%, no sharp cut-off; inactive means mostly below about 43%; further: 0% is about no effect
Sm TGR inh: qHTS Assay for the Inhibitors of Schistosoma Mansoni Peroxiredoxins | Schistosoma mansoni thioredoxin glutathione reductase (TGR), Q962Y6 | purified TGR, DTNB reduction, TNB absorbance 405 nm | Potency, µM (highest dose often 114 µM), inactives show top-dose activity change, negative = inhibition, most hits filed as inhibitors | 360,000 compounds, 3% hits | AID 485364, 2010; further: potency means the concentration at half of the fitted maximal effect; on the % scale 0 is the no-effect control and ±100 the full control effect; nearly all actives have a fitted effect of over 60% in size
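Kinetic colorimetric format: TGR-catalysed, NADPH-driven DTNB reduction monitored via TNB absorbance. Enzyme dispensed at 20 nM; compound exposure 15 min at room temperature before reaction start.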
NS1 function inh: qHTS Assay for Inhibitors of Influenza NS1 Protein Function | 270,000 compounds, 0.4% hits | Potency, µM (series often up to 46.1 µM), without a hit: at the highest dose activity, positive = more growth; calls by dose curve; further: potency means the concentration at half of the fitted maximal effect; actives are rising curves; nearly all actives have a fitted effect of over 50% in size
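OD600 was taken as the measure of yeast growth restored by compound in an NS1-expressing S. cerevisiae strain. Cells had been washed out of glucose medium and diluted 1:100 into galactose -URA medium, pH 6.0.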
Pf growth 48h: Primary qHTS for delayed death inhibitors of the malarial parasite plastid, 48 hour incubation | Potency, µM (titrated, usually from 28.7 µM), for the others: top-dose activity change, negative = inhibition, hits mostly inhibitors | P. falciparum luciferase growth in erythrocytes, 48 h | AID 504832, 2011 | 310,000 compounds, 5.9% hits; further: potency means the concentration at half of the fitted maximal effect; on the % scale 0 is the no-effect control and ±100 the full control effect
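Luciferase-expressing P. falciparum in infected erythrocytes (2% hematocrit, 0.1% parasitemia final) in RPMI 1640/0.5% Albumax were exposed to compound for 48 hours at 37 C, 5% CO2; growth read as luminescence.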
* = called active by the depositor; ? = inconclusive; . = no result shown; [ ] = another dose, or the depositor's remark. Sampled rows, rich in hits. Any-hit rate of the full collection: about 21%. Unless noted, the call rests on the fitted dose curve; in most records, active means well fitted curve in the direction sought with a large enough effect; inconclusive means small, poorly fitted or top-dose-only effect, or another doubt; inactive means no such curve, though single readings can be large; an effect the other way counts as inactive or inconclusive.

SMILES | Pf growth 96h | CHX counter | Shiga toxin inh | Sm TGR inh | NS1 function inh | Pf growth 48h
O=C(NC1CCCC1)c1ccc(CSCc2ccccc2F)o1 | ? | 31.4* | 31.2 | -12.4% | -106.6% | .
CCOc1ccc(NC(=O)CCNc2c(N3CCCC3)c(=O)c2=O)cc1 | 53.9% | 0.3 | 14.6 | -0.7% | 1.6% | 2.3%
O=C(C1CCN(S(=O)(=O)c2ccc(Br)s2)CC1)N1CCN(c2cccc(C(F)(F)F)c2)CC1 | . | . | . | 8.3% | . | .
COc1ccc(NC(=O)CSCc2ccc(C)cc2)cc1 | 23.3% | 1.5 | -5.0 | 2.9% | . | 5.0%
C=CCC1(CC=C)CCCN1C(=O)C1CCC(=O)N(CCc2ccc(OC)cc2)C1 (centres undefined) | ? | 53.1* | 78.2* | -19.2% | -36.9% | ?
Cc1cccc(NC(=O)c2ccccc2Br)n1 | 11.7µM* | 13.3 | 28.0 | -9.4% | -11.7% | .
CCn1cnc2scc(-c3ccccc3)c2c1=O | . | 5.6 | 8.5 | 0.8% | -30.1% | -7.6%
Cc1ccc2cc3cc(C(=O)NCCCN4CCCC4)oc3nc2c1 | -23.6% | 1.5 | 0.7 | -21.2% | -2.9% | ?
CCC(C)(C)NC(=O)CSc1nc(Cc2ccccc2)nc2ccccc12 | ? | 1.3 | -2.5 | 12.6% | 6.7% | ?
Cn1c(C(=O)NCc2ccccc2Cl)cc2sc(Cl)cc21 | . | . | . | 6.6% | . | .
CC(=O)Oc1ccccc1-c1nc(/C=C/c2ccccc2)no1 | -2.8% | 47.0* | 62.7* | 1.1% | -15.0% | 134.4%
Cc1ccc(S(=O)(=O)N2CCN(C(=O)c3cc(C4CC4)nc4c3cnn4C(C)C)CC2)cc1 | 2.62µM* | . | . | 4.0% | . | 13.1µM*
COc1ccc(C)cc1S(=O)(=O)Nc1cccc(-c2ccc(N3CCCCCC3)nn2)c1 | ? | 20.1* | 26.7 | -18.4% | 8.5% | -4.7%
Cc1nc(CS(=O)(=O)c2ccc(Cl)cc2)sc1C(=O)O | 0.0% | -1.1 | -8.7 | 9.1% | -1.9% | 54.5%
CNC(=S)NNC(=O)COc1cccc(C)c1C | 8.28µM* | -1.6 | -6.7 | -7.2% | -11.3% | -0.4%
OCc1cn(-c2ccccc2)nc1-c1cc2ccccc2o1 | 6.6% | 55.4* | 100.3* | . | -2.4% | 114.1%
CCc1ccc(-c2cn3c(n2)sc2cc(C(=O)NCC(C)c4ccccc4)ccc23)cc1 (centres undefined) | . | . | . | -2.8% | . | .
O=C(N/N=C/c1cccnc1)c1cc(O)c(O)c(O)c1 | 19.3% | -1.0 | 2.2 | -32.3% | 6.9% | 0.0%
CNS(=O)(=O)c1ccc2c(c1)NC(=O)C1CCCN21 (centres undefined) | -15.5% | -1.4 | -16.2 | ? | 8.2% | -4.9%
COc1ccc(-n2nc3c(c2NC(=O)COc2cccc(OC)c2)CS(=O)(=O)C3)cc1 | -15.1% | 1.5 | 2.7 | 31.6µM* | 9.6% | -1.0%
CCOC(=O)N1CCc2c(sc(NC(=O)C3COc4ccccc4O3)c2C(N)=O)C1 (centres undefined) | 9.28µM* | 9.7 | -4.4 | 3.1% | -0.5% | ?
CCn1c(C)cc(C=C2C(=O)c3ccccc3C2=O)c1C | 5.1% | 62.0* | 82.2* | . | -9.8% | -81.2%
CCC(=O)Nc1ccc(NC(=O)c2cc3ccccc3o2)cc1 | ? | 69.6* | 82.6* | -2.2% | -62.5% | 55.2%
O=C(Nc1ccc(NC(=O)c2cccs2)cc1)c1ccc(Br)o1 | 30.8% | 14.3 | 28.2 | 0.0% | -4.0% | .
CCCCCNC(=O)c1cc2c(=O)n3ccccc3nc2n1C | . | . | . | -6.7% | . | .
SMILES | Pf growth 96h | CHX counter | Shiga toxin inh | Sm TGR inh | NS1 function inh | Pf growth 48h
N/C(=N\OC(=O)c1cccnc1)c1ccccc1Cl | -21.1% | 27.4* | 84.3* | 25.4% | . | 74.0%
CCC(=O)NC1=C(Nc2ccc(N)cc2)C(=O)c2ccccc2C1=O | ? | 27.4* | 96.4* | 3.7% | 6.9% | ?
CCOC(=O)c1c(NC(=O)Cn2nc([N+](=O)[O-])c(Br)c2C)sc2c1CCC(C)C2 (centres undefined) | 0.0131µM* | 1.3 | -10.0 | -3.2% | 3.4% | -26.6%
Cc1ccc2nc(NC(=O)c3ccc(Br)o3)sc2c1 | ? | 44.5* | 95.1* | 5.8% | -6.7% | 51.1%
CC1(C)CC(=O)C2=C(C1)NC(Nc1nc3ccccc3o1)=NC21CCCCC1 | 9.28µM* | -1.4 | -5.0 | -0.5% | -14.1% | ?
O=S1(=O)CC(O)C(Nc2ccccc2)C1 (centres undefined) | 17.2% | -1.9 | 3.3 | 2.8% | 0.9% | -2.2%
CC1=C(C(=O)Nc2ccccc2)C(c2ccccc2[N+](=O)[O-])NC(=O)N1 (centres undefined) | ? | 16.7* | 37.2 | -33.4% | 11.5% | 46.7%
CN(C)c1ccc(-c2noc(C3CCN(C(=O)Nc4ccc(Cl)cc4)CC3)n2)cc1 | ? | 15.8* | 51.6* | -14.8% | -1.8% | ?
CN(CCOc1ccccc1)C(=O)CNC(=O)c1ccc(C(C)(C)C)cc1 | ? | . | . | 1.7% | . | ?
CCCCSc1nsc(NC(C)=O)n1 | ? | 43.1* | 171.4* | 1.8% | -6.7% | 71.3%
COc1cc(OC)cc(C(=O)NNC(=O)c2ccccn2)c1 | ? | 14.7 | -5.3 | 1.0% | 2.8% | 9.28µM*
CC(=O)Nc1ccc(/C=N/Nc2nc3ccccc3s2)cc1 | 422.3% | 54.4* | 72.3* | 2.3% | 3.2% | 50.9%
COc1cccc(C(=O)CC(=O)C(=O)Nc2ccc(C)cc2Cl)c1 | 87.1% | 11.9* | 38.3* | -20.0% | -3.6% | 46.5%
Cn1c(O)c(C=NC2CCCCCC2)c(=O)[nH]c1=S | -71.2% | 15.7 | -4.4 | . | 2.5% | -0.4%
COC(=O)c1cnc(SCc2ccc(C)cc2)n1C | 81.5% | 31.6* | 44.1 | 9.2% | -3.9% | 209.2%
CC(=O)c1ccc(N2CCN(C(=O)C3CCC3)CC2)cc1 | 9.2% | 14.4* | -5.7 | -25.3% | 0.4% | -13.9%
Cc1ccc(C)c(N2CCN(C(=O)c3ccc(-c4nc(COc5ccccc5)c(C)o4)cc3)CC2)c1 | . | . | . | -8.9% | . | .
CCC(=O)Nc1cc(C(F)(F)F)ccc1N1CCOCC1 | . | -2.0 | 6.7 | 0.2% | -7.6% | ?
O=C(NCCCN1CCOCC1)c1ccccc1N1C(=O)[C@@H]2Cc3c([nH]c4ccccc34)C(c3cccc(Cl)c3)N2C1=O (some centres undefined) | 9.28µM* | -4.1 | 1.4 | 9.3% | -2.1% | ?
COc1ccc(/C=N/OCC(=O)N2CCCC2)c(OC)c1 | 40.7% | 16.9* | 29.8 | -2.2% | . | -0.2%
COc1ccc(OCc2nn3c(-c4ccccn4)nnc3s2)cc1 | . | 6.2 | 14.6 | -0.6% | -81.0% | -21.7%
O=C(CCCc1ccccc1)NCc1ccccn1 | -17.9% | 7.7 | . | 21.8% | 0.3% | -21.2%
